U2OS ROS induce = ROS inducers in U2OS cancer cells, primary screen, cell-based, H2DCF-DA fluorescence; actives 2% (n = 46,000); U2OS ROS induction; ROS induction (% of piperlongumine), % at 10 µM; in the data active = ROS induction above about 79%, passing the limit was not always enough;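 also: 0% = DMSO vehicle median and 100% = reference compound median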
PD-1 reverse act = activators reversing PD-1 mediated T-cell inhibition, primary screen, luminescence, primary human CD4 T cells, PD-L1 beads; 29,000 tested, under 10 active; activation, % (no concentration beside the values); AID 2316, 2010; CellTiter-Glo 96 h; call rule not given here;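 also: 0% = median vehicle wells and 100% = positive control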
Numbers without * were called inactive; . = no result given. Shown is part of a subset that was picked to be rich in hits.

SMILES | U2OS ROS induce | PD-1 reverse act
C[C@@H]1O[C@@H](O[C@H]2[C@H](O)[C@@H](O)[C@H](O[C@@H]3C=C4CC[C@@H]5C(CC[C@]6(C)[C@@H](c7ccc(=O)oc7)CC[C@]56O)[C@@]4(C)CC3)O[C@@H]2CO)[C@H](O)[C@H](O)[C@H]1O (some centres not stated) | 60.6 | -34.3
CC[C@@H]1/C=C\C=C\C[C@H](C)C(O)[C@](C)(O)C(=O)[C@H](C)C(O)[C@H](C)C(=O)[C@H](C)[C@@H](O)[C@H](C)/C=C/C(=O)O[C@H]2[C@@H](C)[C@@H](CC1)O[C@@]1(CC[C@@H](C)[C@@H](C[C@H](C)O)O1)[C@@H]2C (some centres not stated) | 132.8* | -15.1
C/C1=C/C(=O)O[C@@H]2C[C@@H](CC[C@H](C)/C=C\CC1)O[C@@](O)([C@@H]1CSC(=O)N1)C2 | 13.1 | .
C[C@H]1OC(O[C@H]2[C@@H](O)CC(O[C@H]3[C@@H](O)C[C@H](O[C@H]4CC[C@]5(C)C6CC[C@]7(C)[C@@H](C8=CC(=O)OC8)[C@@H](O)C[C@]7(O)[C@@H]6CC[C@@H]5C4)O[C@@H]3C)O[C@@H]2C)C[C@H](O)C1O (some centres not stated) | 2.5 | .
C[C@@H]1O[C@@H](OC2CCC3(C)C4CCC5(C)C(C6=CC(=O)OC6)CCC5(O)C4CC[C@H]3C2)[C@H](O)[C@H](O)[C@H]1O (some centres not stated) | 8.1 | -16.0
COC1CC(OC2C(C)OC(OC3C(C)OC(OC4C(C)OC(O[C@H]5CC[C@@]6(C)C(=CC[C@]7(O)C6CC(OC(=O)c6ccccc6)[C@@]6(C)[C@]7(O)CC[C@@]6(O)C(C)=O)C5)CC4OC)CC3OC)CC2OC)OC(C)C1O (some centres not stated) | 20.1 | -3.7
C=CCN1C(=O)/C(=C/c2cc(C)n(-c3ccccn3)c2C)C(=O)NC1=S | 112.9* | 0.2
C=C1[C@@H](C)[C@H]2[C@H](Cc3ccccc3)NC(=O)[C@]23[C@H](OC(C)=O)C=C[C@](C)(O)C(=O)[C@@H](C)C/C=C/[C@H]3[C@@H]1O | 23.0 | .
O=C1NC(=O)N(c2ccccc2)C(=O)/C1=C/c1ccco1 | 83.0* | -3.3
CC[C@]12C=CCN3CC[C@@]4(c5ccc(OC)cc5N(C)[C@H]4[C@@](O)(C(=O)OC)[C@@H]1OC(C)=O)[C@@H]32 | 117.3* | -0.9
C[C@]12CC[C@H](O)C[C@H]1CC[C@@H]1[C@@H]2CC[C@]2(C)[C@@H](c3ccc(=O)oc3)CC[C@]12O | -5.9 | -52.8
O=C1NC(=O)C(=C/C=C/c2ccccc2)C(=O)N1 | -7.2 | -8.6
O=C(CCNS(=O)(=O)c1ccccc1)Nc1ccc(Br)cc1C(=O)c1ccccc1 | -2.9 | .
C[C@H]1O[C@@H](O[C@H]2[C@@H](O)C[C@H](O[C@H]3[C@@H](O)C[C@H](O[C@H]4CC[C@@]5(C)[C@H](CC[C@@H]6[C@@H]5CC[C@]5(C)[C@@H](C7=CC(=O)OC7)CC[C@]65O)C4)O[C@@H]3C)O[C@@H]2C)C[C@H](O)[C@@H]1O | 114.2* | -34.2
Cn1c(CCN)nc2ccccc21 | 15.5 | .
